In the library only some 6.5% were active in any assay of this set; here they are far more common.
HCMV inh: qHTS Assay for inhibitors of the human cytomegalovirus (HCMV); activity change, negative = inhibition, % at 57.5 µM; 410,000 tested, 4.5% active; HFF cells, HCMV-luciferase reporter, 72 h; stronger effect = lower value; in the data active = activity change below about -60%; inconclusive = no clear call, values can overlap the other calls; inactive = above about -39%
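HFF cells seeded 16 h at 37C, treated with compounds, infected with luciferase-reporter HCMV at MOI 1 PFU/cell; luciferase read at 72 h post infection, normalized to buffer-only and Salinomycin controls.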
MARV entry inh: qHTS for inhibitors of binding or entry into cells for Marburg Virus. Marburg virus pseudotyped entry inhibition, cell reporter. Potency, µM (titrated, usually from 37.8 µM), for the others: at the highest dose activity change, negative = inhibition, most hits filed as inhibitors. 300,000 tested, 1.8% active; calls by dose curve; tested in HEK293 cells; also: potency is read from the fitted curve at half-maximal effect
Vaccinia Venus: qHTS for Stage-Specific Inhibitors of Vaccinia Orthopoxvirus: Venus Reporter Primary qHTS; 330,000 tested, 0.46% active; Vaccinia virus Venus reporter expression, fluorescence; AID 720580, 2013; Potency, µM (top dose mostly 36.5 µM), for inactives: at the highest dose activity change, negative = inhibition, most hits filed as inhibitors; calls by dose curve; tested in A549 cells; also: potency is read from the fitted curve at half-maximal effect; nearly all actives have a fitted effect of over 30% in size
Vaccinia mCherry: qHTS for Stage-Specific Inhibitors of Vaccinia Orthopoxvirus: mCherry Reporter Primary qHTS; Vaccinia virus mCherry reporter infection, fluorescence; Potency, µM (highest dose often 36.5 µM), inactives show at the top dose activity change, negative = inhibition, usual class: inhibitors; 310,000 tested, 0.63% active; AID 720579, 2013; calls by dose curve; tested in A549 cells; also: potency is read from the fitted curve at half-maximal effect; nearly all actives have a fitted effect of over 35% in size
Lassa entry inh: qHTS for Inhibitors of binding or entry into cells for Lassa Virus; 300,000 tested, 1.2% active; Lassa virus pseudotype entry inhibition, cell reporter; Potency, µM (titrated, usually from 37.9 µM), without a hit: at the top dose activity change, negative = inhibition, actives largely listed as inhibitors; AID 540256, 2011; calls by dose curve; tested in HEK293 cells; also: potency is read from the fitted curve at half-maximal effect; nearly all actives have a fitted effect of over 50% in size
FMDV inh: High Throughput Screening for Foot and Mouth Disease Virus Antivirals | FMDV antiviral cell-based qHTS | Potency, µM (highest dose often 57.9 µM), without a hit: top-dose activity change, negative = inhibition, actives largely listed as inhibitors | 410,000 tested, 1.2% active; calls by dose curve; tested in HEK293T cells; also: read-out not given here; potency is read from the fitted curve at half-maximal effect; nearly all actives have a fitted effect of over 45% in size
Starred values were filed as active, the others as inactive; i = inactive; ? = inconclusive; nt = not tested or not shown; ! = not confirmed by another sample; [ ] = another dose, or the depositor's remark. % is scaled to controls: 0 for no effect and ±100 for the full control effect.

SMILES	HCMV inh	MARV entry inh	Vaccinia Venus	Vaccinia mCherry	Lassa entry inh	FMDV inh
O=C(/C=C/c1cc(Br)ccc1O)c1ccco1	-78.7*	nt	-11.8%	?	nt	?
c1csc(CNc2nc(-c3ccc4c(c3)OCO4)nc3ccccc23)c1	nt	nt	nt	nt	nt	-11.1%
O=C(NCCOCCn1c(=O)oc2ccccc21)Nc1cccc(Cl)c1	-3.8	2.5%[46.1 µM]	11.4%	13.4%	-3.0%[46.1 µM]	0.0%
CC[C@@H](C)[C@H]1O[C@]2(CC[C@H]1C)C[C@@H]1C[C@@H](CC=C(C)[C@@H](O[C@H]3C[C@H](OC)[C@@H](O[C@H]4C[C@H](OC)[C@@H](O)[C@H](C)O4)[C@H](C)O3)[C@@H](C)C=CC=C3CO[C@@H]4[C@H](O)C(C)=C[C@@H](C(=O)O1)[C@]34O)O2	nt	10.3µM*	nt	nt	2.59µM*	nt
O=C(N/N=C/c1ccccc1O)C1CC(=O)N(c2ccc(F)cc2)C1 (stereo not given)	17.1	?	?	14.1µM*	?	5.6%
COc1ccc(CNC(=O)c2nc(SCc3ccc(C)cc3)ncc2Cl)cc1	-69.6*	15.0%[46.1 µM]	-24.2%	-23.3%	?	-18.3%
Cc1ccc(N=Nc2c(O)n(CN3CCOCC3)c3ccccc23)cc1	nt	?	21.8%	-17.6%	-3.6%	45.2%
O=C(CN1C(=O)NC2(CCCC2)C1=O)OCc1ccc(Br)cc1	-17.8	5.1%[46.1 µM]	-2.5%	-4.1%	16.5%	-24.9%
O=[N+]([O-])c1ccc(/C=N/n2c(CO)nc3ccccc32)s1	-68.9*	?	3.98µM*	5.01µM*	-0.4%	-28.1%
O=c1[nH]c(=S)[nH]cc1Oc1ccc(Cl)cc1Cl	-96.9*	nt	-10.0%	i	nt	-10.5%
c1ccc(-c2cccc(-c3ccccn3)n2)nc1	-100.8*	2.06µM*	nt	nt	2.06µM*	9.5%
O=C(/C=C/Nc1ccc(F)cc1)c1cccs1	16.6	11.2µM*	-9.3%	i	?	12.6µM*
CCCS(=O)(=O)NCc1c(C)ncc2c1CCN(C(=O)c1ccc(Cl)cc1)C2	nt	nt	-5.7%	-5.7%	nt	2.7%
O=C(NCCN1CCN(Cc2ccc([N+](=O)[O-])cc2)CC1)C(=O)Nc1ccccc1	38.2	-6.4%	-11.9%	i	22.2%	nt
COc1ccc(-c2cnc3c(NC=O)cc(-c4ccc(N(C)C)cc4)cn23)cc1OC	19.3	nt	nt	nt	nt	nt
O=C(CN1CCN(c2ccc(O)cc2)CC1)Nc1cc([N+](=O)[O-])ccc1Cl	-68.5*	?	-7.5%	-2.7%	4.2%	?
CCC(C)(C)c1ccc(Oc2ccc(N)cc2)cc1	-91.4*	3.98µM*	?	-18.5%	?	1.12µM*
Cc1ccc(-n2c(-c3ccccc3)cc(/C=N/NC(=O)CC#N)c2-c2ccccc2)cc1	-22.9	nt	nt	nt	nt	nt
Cc1ccc(CN2CCCN(Cc3ccc(Cl)cc3)S2(=O)=O)cc1	18.0	-0.3%[46.1 µM]	5.4%	-4.5%	16.1%[46.1 µM]	-4.6%
CCOc1ccc(CNC(=O)C2CCN(C3=NS(=O)(=O)C(c4ccc(C)cc4)=C3CC)CC2)cc1	9.2	?	-21.5%	-18.3%	nt	-17.3%
CCn1c(-c2cccnc2)nc2cc(NC(=O)COC)cc(C(=O)N3CCOc4ccccc4C3)c21	nt	nt	-11.6%	-13.6%	nt	1.8%
CC1=Nc2ccccc2/C1=C/c1c(O)[nH]c(=O)[nH]c1=O	4.1	nt	nt	nt	nt	-13.5%
O=c1[nH]sc2cc(F)ccc12	-98.2*	?	-7.7%	-15.8%	-24.9%	-15.9%
Cc1ccc(N2CC(NC(=O)c3ccc(S(=O)(=O)N4CCCC4)cc3)CC2=O)cc1C (stereo not given)	-29.2	nt	-1.3%[7.34 µM]	1.3%[7.34 µM]	6.7%[46.1 µM]	-18.9%
CC(C)(C)OC(=O)N1CCC(c2c(C(=O)Nc3ccc4c(c3)OCCO4)cnn2-c2ccc(F)cc2F)CC1	0.0	nt	-8.6%	-11.2%	-26.8%[46.1 µM]	?
COc1cnc(-c2ccccn2)nc1Oc1ccccc1Cl	-25.3	9.9%	nt	nt	-6.0%	24.4%
CC(C)C(c1nnnn1Cc1ccc(F)cc1)N1CCN(Cc2ccc3c(c2)OCO3)CC1 (stereo not given)	-5.5	12.6µM*	?	nt	?	?
CC(=O)c1ccc(NC(=O)COc2ccccc2-c2nc(-c3ccc(C)cc3)no2)cc1	42.5	?	-10.7%	-6.1%	?	24.1%
